Structures can show the parent of a compound that is named as a salt. ± gives the standard deviation of the averaged measurements.

The subject of the assay is Toxoplasma gondii RH (in HFF). Nature of the assay: parasite growth relative to the screen mean (all compounds = 100%); higher = less inhibition of parasite growth. The note with it: 5 µM; 72 h; oxygen 21 %. In a few lines:
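Parasite growth was reported relative to the screen mean. In that scale, the mean of all compounds equals 100%, and values are averaged over two screens. Compounds from 10 mM DMSO stocks were pin-transferred to 5 µM final onto confluent human foreskin fibroblasts in 96-well plates, infected within 2 h with RH β-Gal–GFP Toxoplasma (MOI 1:5) and grown 72 h at 21% O2, with parasite number read by a CPRG β-Gal assay against in-plate standard curves. Uninfected host-cell viability was checked with CellTiter-Blue.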
Compound `CCCN(CCC)C1CCc2cccc(O)c2C1` (centres undefined) [8-Hydroxy-DPAT hydrobromide] returned a parasite growth of 121 ± 11%.

On to `Cc1ccc(C[N+](C)(C)C)o1` [5-Methylfurmethiodide], for which the parasite growth turned out to be 100 ± 6.6%. `O=c1[nH]oc2c1CCNC2` [THIP hydrochloride] showed a parasite growth of 119 ± 21%. Turning to `N#Cc1ccc(N2CCN(C(=O)COc3ccc4[nH]cc(CCN)c4c3)CC2)cc1` [Donitriptan hydrochloride], the parasite growth is 78.6 ± 12%.

The compound `CN1[C@@H]2CC[C@H]1C[C@@H](OC(c1ccc(F)cc1)c1ccc(F)cc1)C2` [3α-Bis-(4-fluorophenyl) methoxytropane hydrochloride] registered a parasite growth of 40.3 ± 22%. Regarding `Cn1cc(C(=O)C(=O)N[C@H]2CN3CCC2CC3)c2ccccc21`, the parasite growth was found to be 96.5 ± 6.7%. Take `C#CCOC(=O)C1=CCCN(C)C1` [Arecaidine propargyl ester tosylate]: the parasite growth was 137 ± 4.5%. Consider `NP(N)(=O)NC(=O)c1ccc(F)cc1` [Flurofamide], for which the parasite growth was found to be 90 ± 34%.

Compound `Oc1ccc2c3c1O[C@H]1c4[nH]c5ccccc5c4C[C@@]4(O)[C@@H](C2)N(CC2CC2)CC[C@]314` [Naltrindole hydrochloride] came in with a parasite growth of 148 ± 35%. With `CS(=O)(=O)Nc1ccc(Cc2noc(-c3ccc4[nH]cc(CCN)c4c3)n2)cc1`, the parasite growth is 124 ± 6.6%. With `C=CCN1CC[C@]2(C)c3cc(O)ccc3C[C@H]1C2C` (single isomer, unassigned; (+)), the parasite growth turned out to be 97.7 ± 5.9%. On to `CCN(CC)CCO[C@H]1CC[C@@]2(C)C(=CC[C@@H]3[C@@H]2CC[C@]2(C)C(=O)CC[C@@H]32)C1`, for which the parasite growth turned out to be 79.6 ± 24%. In the case of `NCc1cc(O)no1` [Muscimol], the parasite growth turned out to be 154 ± 28%. The value for `C[C@H]1CCC/C=C/[C@@H]2C[C@H](O)C[C@H]2[C@H](O)/C=C/C(=O)O1` [Brefeldin A] was less than 0%; that for `C=CCN1C[C@H](C)N([C@H](c2ccc(C(=O)N(CC)CC)cc2)c2cccc(O)c2)C[C@H]1C` was 110 ± 22%; that for `Cc1ncsc1CCCl` [Chlormethiazole hydrochloride] was 60 ± 21%. As to `O=C(O)c1ccc2[nH]cc(CCCCN3CC=C(c4ccccc4)CC3)c2c1` [Carmoxirole hydrochloride], the parasite growth was determined as 103 ± 7.4%. Consider `O=C1C2CCN(CC2)C1(CO)CO`, for which the parasite growth turned out to be 144 ± 4%. In turn, `Cc1onc(O)c1CC(N)C(=O)O` (racemic) [(RS)-AMPA hydrobromide] showed a parasite growth of 121 ± 16%. With `CC(C)C[C@H]1C(=O)N2CCC[C@H]2[C@]2(O)O[C@](NC(=O)[C@@H]3C=C4c5cccc6[nH]c(Br)c(c56)C[C@H]4N(C)C3)(C(C)C)C(=O)N12` [Bromocriptine mesylate] the figure was 13.6 ± 8.4%. Compound `N[C@@H]1C[C@H]1c1ccccc1` [Tranylcypromine hydrochloride] yielded a parasite growth of 130 ± 22%.

As to `OC(Cc1ccncc1)C(Cl)(Cl)Cl` (centres undefined), the parasite growth is 133 ± 9.6%. In turn, `CCCN[C@@H]1CCc2c(OC)cccc2[C@@H]1C` [(+)-AJ 76 hydrochloride] gave a parasite growth of 66.5 ± 24%. As to `CN1CCc2cc3c(cc2C1C1OC(=O)c2c1ccc1c2OCO1)OCO3` (single isomer, unassigned; (+)) [(+)-Bicuculline], the parasite growth worked out at 141 ± 54%. The compound `O=[N+]([O-])c1cc(O)c(O)c([N+](=O)[O-])c1` gave a parasite growth of 80.4 ± 42%.

The compound `NC1(c2ccccc2Cl)CCCCC1=O` (centres undefined) [Norketamine hydrochloride] showed a parasite growth of 86.9 ± 27%. In the case of `c1ccc(CCCCN2CCC(c3ccccc3)CC2)cc1` [4-PPBP maleate], the parasite growth was determined as 82.8 ± 5.3%. The value for `CO[C@]12C[C@@H](COC(=O)c3cncc(Br)c3)CN(C)[C@@H]1Cc1cn(C)c3cccc2c13` [Nicergoline] was 126 ± 5.7%; that for `Ic1cncc(OC[C@@H]2CCN2)c1` was 137 ± 16%; that for `c1ccc(C2CC2)c(OCC2=NCCN2)c1` [Cirazoline hydrochloride] was 91.7 ± 19%.

`CC(=O)N1CC[N+](C)(C)CC1` [4-Acetyl-1,1-dimethylpiperazinium iodide] registered a parasite growth of 130 ± 13%.

In turn, `O=C(O)Cc1cccnc1C(=O)O` [Homoquinolinic acid] returned a parasite growth of 85.7 ± 1.6%.

In turn, `O=C(Cc1ccc(Cl)c(Cl)c1)N1CCCCC1CN1CCCC1` (centres undefined) had a parasite growth of 82.1 ± 15%. On to `NCCc1c[nH]c2ccc(O)cc12` [Serotonin], for which the parasite growth stood at 106 ± 15%. `O=c1[nH]c2ccccc2n1CCCN1CCC(n2c(=O)[nH]c3cc(Cl)ccc32)CC1` [Domperidone] gave a parasite growth of 129 ± 11%.

`c1ccc2sc(C3(N4CCCCC4)CCCCC3)cc2c1` [BTCP maleate] yielded a parasite growth of 64.9 ± 4.1%. The compound `CCC1(C2=NCCN2)Cc2ccccc2O1` (centres undefined) [Efaroxan hydrochloride] had a parasite growth of 113 ± 6.3%. The value for `O=C1CN=C(c2cccc(Br)c2)c2oc3ccccc3c2N1` was 96 ± 4.5%; that for `CN1CCC(c2c[nH]c3ccc(O)cc23)CC1` was 177 ± 16%.

The values above are taken from the supplement of paper PMC4894684.
